Data as given in PubChem BioAssay (Tox21).
Where “and” joins values, the source holds several entries; their conditions need not be identical. Equal values may be shown once. Inconclusive results are not listed. Entries that show only a call come without a potency. Some compounds were tested as several samples or in several runs, with calls that do not always agree. Calls of active or inactive are those of the source. Unless noted, calls come from the whole dose curve.

Assays:
[1] = qHTS assay to identify small molecule antagonists of the estrogen related receptor signaling pathway with the pleiotropic PPARgamma coactivator (PGC) from Tox21 10K library - cell viability counter screen (AID 1224840; active = well fitted cell-killing curve with a large enough effect in the repeat runs, not every such curve was filed as active; note: nearly all actives have a fitted effect of over 40% in size; note: potency is the fitted concentration of half-maximal effect); conditions: PGC/ERR reporter cells viability, CellTiter-Fluor, 17.5 h; series mostly up to 92.4 µM
How it was run: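 Seeded PGC/ERR cells (2,000/well, 6 h, 37 C/5% CO2) get compound by pin tool; 17.5 h incubation at 37 C; CellTiter-Fluor added, 30 min, fluorescence measured.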

[2] = qHTS assay to identify small molecule agonists of the hypoxia (HIF-1) signaling pathway - cell viability counter screen (AID 1224844); conditions: HRE-bla ME-180 viability, CellTiter-Glo luminescence, 17 h; series mostly up to 76.8 µM; note: nearly all actives have a fitted effect of over 50% in size
How it was run: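 HRE-bla ME-180; 0.5% dFBS; cpd 17 h, 37C, 5% CO2; CellTiter-Glo lum., 30 min RT, post-FRET read, same wells.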

[3] = qHTS assay to identify small molecule agonists of H2AX (AID 1224845; active = well fitted activation curve with a large enough effect in the signal ratio in the repeat runs, not every such curve was filed as active; the % refers to the signal ratio); conditions: CHO-K1 phospho-H2AX Ser139 HTRF, 3 h; series mostly up to 154 µM
How it was run: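 Phospho-H2AX Ser139 measured by HTRF (ex 320 nm; em 665 and 620 nm) after 24 hr antibody incubation. Compounds, 15 concentrations, 0.76% DMSO, were applied to CHO-K1 cells for 3hr at 37C before lysis.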

[4] = qHTS assay to identify small molecule agonists of the hypoxia (HIF-1) signaling pathway (AID 1224846; active = well fitted activation curve with a large enough effect in the signal ratio in the repeat runs, not every such curve was filed as active; the % refers to the signal ratio); conditions: HRE-bla ME-180 cells, beta-lactamase ratio, 17 h; series mostly up to 76.8 µM
How it was run: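 Reporter induction in HRE-bla ME-180 cells is taken as agonism: cells sit 5 hrs after plating, receive compounds or DMSO only, incubate 17 hrs at 37C under 5% CO2, and are loaded with CCF4-AM for beta-lactamase FRET measurement.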

[5] = qHTS assay to identify small molecule agonists of H2AX - cell viability counter screen (AID 1224847); conditions: CHO-K1 viability, CellTiter-Glo luminescence, 3 h; series mostly up to 154 µM; note: nearly all actives have a fitted effect of over 30% in size; note: potency is the fitted concentration of half-maximal effect; for activity change, negative = cytotoxicity: top concentration of the series differs between compounds
How it was run: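 Wild-type CHO-K1 cells (10% FBS medium) were plated overnight at 37C, exposed to compounds at 15 concentrations for 3 hr at 37C (0.76% DMSO final), and viability was read as CellTiter-Glo luminescence after 30 min at room temperature.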

[6] = target: Nuclear receptor subfamily 1 group I member 3 (Homo sapiens) (UniProt Q14994); assay: qHTS assay to identify small molecule agonists of the constitutive androstane receptor (CAR) signaling pathway (AID 1224839; active = well fitted curve in the direction sought with a large enough effect in the repeat runs; an effect the other way counts as inactive or inconclusive; note: nearly all actives have a fitted effect of over 15% in size; note: potency is the fitted concentration of half-maximal effect;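 for activation: HepG2 cells stably carrying human CAR and a CYP2B6 luciferase reporter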); conditions: HepG2 hCAR CYP2B6-luciferase, agonist mode, 24 h; series mostly up to 92.4 µM
How it was run: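 HepG2 cells stably expressing hCAR and a CYP2B6-2.2kb luciferase reporter were treated with compounds at 15 concentrations plus 0.75 uM PK11195 (final) for 24 h at 37 C; luminescence was read after ONE-Glo addition.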

[7] = qHTS assay to identify small molecule antagonists of the estrogen related receptor signaling pathway with the pleiotropic PPARgamma coactivator (PGC) from Tox21 10K library (AID 1224841; call rule not given here; note: actives are mostly falling curves and most rising ones were filed inactive; nearly all actives have a fitted effect of over 50% in size; note: potency is the fitted concentration of half-maximal effect); conditions: PGC/ERR reporter cell line, ONE-Glo luciferase, 18 h; series mostly up to 92.4 µM
How it was run: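 Test chemicals dissolved in DMSO were applied to pre-incubated (6 h) PGC/ERR cells at 2,000 cells/well for an 18 h, 37 C treatment; reporter luminescence was then read using One-Glo.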

[8] = target: Thyrotropin receptor (Homo sapiens) (UniProt P16473); assay: qHTS assay to identify small molecule agonists of the thyroid stimulating hormone receptor (TSHR) signaling pathway (AID 1224843); conditions: TSHR-HEK293 cells, cAMP HTRF, agonist mode, 30 min; series mostly up to 92.4 µM; note: nearly all actives have a fitted effect of over 45% in size
How it was run: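 Agonist activity read as cAMP rise via d2/cryptate HTRF competition, 1 h room-temperature detection, in HEK293 cells expressing TSHR. Fifteen-point titrations, each run in triplicate, with a 30 min room-temperature incubation beforehand.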

[9] = qHTS assay to identify small molecule antagonists of the estrogen related receptor (ERR) signaling pathway from Tox21 library (AID 1224848; active = well fitted curve in the direction sought with a large enough effect in the repeat runs; an effect the other way counts as inactive or inconclusive; note: nearly all actives have a fitted effect of over 50% in size; note: potency is the fitted concentration of half-maximal effect); conditions: ERR reporter cell line, luciferase antagonist mode, 18 h; series mostly up to 92.4 µM
How it was run: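 Luciferase luminescence (ONE-Glo, 30 min room temperature) was the read-out. Cells of the NTP-supplied ERR line, 2,000 per well, were given 6 h at 37 C before compound addition in DMSO and 18 h exposure at 37 C.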

[10] = qHTS assay to identify small molecule agonists of the estrogen related receptor signaling pathway with the pleiotropic PPARgamma coactivator (PGC) from Tox21 10K library (AID 1224842; active = well fitted curve in the direction sought with a large enough effect in the repeat runs; an effect the other way counts as inactive or inconclusive; note: nearly all actives have a fitted effect of over 15% in size); conditions: PGC/ERR reporter cell line, luciferase ONE-Glo, 18 h; series mostly up to 92.4 µM
How it was run: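 Luminescence from One-Glo (30 min, room temperature) measured after PGC/ERR cells had 18 h at 37 C with pinned compound (23 nL in DMSO). Cells had been seeded at 2,000 per well and pre-incubated 6 h.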

Sequence of Nuclear receptor subfamily 1 group I member 3 (Homo sapiens) (Q14994 whole entry, looked up): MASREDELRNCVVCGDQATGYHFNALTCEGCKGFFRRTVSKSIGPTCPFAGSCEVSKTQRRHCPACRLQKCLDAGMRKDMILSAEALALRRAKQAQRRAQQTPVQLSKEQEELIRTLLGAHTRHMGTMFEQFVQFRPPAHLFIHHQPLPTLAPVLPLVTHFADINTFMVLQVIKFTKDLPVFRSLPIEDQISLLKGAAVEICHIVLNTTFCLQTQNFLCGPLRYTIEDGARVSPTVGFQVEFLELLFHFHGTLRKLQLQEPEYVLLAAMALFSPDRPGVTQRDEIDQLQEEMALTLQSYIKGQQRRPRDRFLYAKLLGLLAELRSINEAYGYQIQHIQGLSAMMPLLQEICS
Sequence of Thyrotropin receptor (Homo sapiens) (P16473 whole entry, looked up): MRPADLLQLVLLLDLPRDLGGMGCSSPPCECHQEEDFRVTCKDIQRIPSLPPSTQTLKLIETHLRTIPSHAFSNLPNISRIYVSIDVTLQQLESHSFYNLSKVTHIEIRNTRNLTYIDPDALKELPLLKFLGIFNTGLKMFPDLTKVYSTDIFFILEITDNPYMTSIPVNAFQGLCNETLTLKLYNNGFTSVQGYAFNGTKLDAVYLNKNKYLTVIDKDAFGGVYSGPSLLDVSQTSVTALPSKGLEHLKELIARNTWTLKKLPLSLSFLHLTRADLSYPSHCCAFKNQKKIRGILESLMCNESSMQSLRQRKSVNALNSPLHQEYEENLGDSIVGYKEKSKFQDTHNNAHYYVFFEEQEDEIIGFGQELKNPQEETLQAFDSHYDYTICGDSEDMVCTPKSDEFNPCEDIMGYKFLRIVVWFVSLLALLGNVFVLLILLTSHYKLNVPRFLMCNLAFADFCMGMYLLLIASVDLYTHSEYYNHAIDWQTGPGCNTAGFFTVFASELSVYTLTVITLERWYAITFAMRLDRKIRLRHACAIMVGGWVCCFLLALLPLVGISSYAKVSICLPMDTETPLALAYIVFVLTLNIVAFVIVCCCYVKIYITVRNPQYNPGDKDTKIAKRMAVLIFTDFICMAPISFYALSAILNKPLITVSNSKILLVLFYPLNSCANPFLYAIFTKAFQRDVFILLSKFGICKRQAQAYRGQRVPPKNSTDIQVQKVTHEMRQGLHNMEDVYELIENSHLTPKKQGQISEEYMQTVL

Row | Compound | Potency [1] | Potency [2] | Potency [3] | outcome [4] | Potency [5] | Potency [6] | Potency [7] | Potency [8] | Potency [9] | outcome [10] | activity change, negative = cytotoxicity [2]
1 | CCN(CC)c1ccccc1 | inactive | inactive | inactive | inactive | inactive | – | – | – | – | – | –
2 | CN(C)N=O | inactive | inactive | inactive | inactive | inactive | inactive | – | – | – | – | –
3 | Cc1cccc([N+](=O)[O-])c1 | inactive | inactive | – | – | inactive | – | inactive | inactive | inactive | – | –
4 | c1ccc(-c2ccccc2)cc1 | inactive | inactive | inactive | inactive | inactive | – | – | inactive | – | – | –
5 | C#CCN(C)[C@H](C)Cc1ccccc1 | inactive | inactive | inactive | – | inactive | – | – | inactive | – | – | –
6 | Nc1c(Cl)c(Cl)nc(C(=O)O)c1Cl | inactive | inactive | – | – | inactive | – | – | inactive | – | – | –
7 | COC(=O)NC(=S)Nc1ccccc1NC(=S)NC(=O)OC | inactive | inactive | – | – | inactive | inactive | – | inactive | – | – | –
8 | COc1ccc2c3c1O[C@H]1[C@@H](O)C=C[C@H]4[C@@H](C2)N(C)CC[C@@]341 | 42.6 µM (active) and inactive | inactive | – | – | inactive | – | 23.9 µM (active) and inactive | inactive | 26.9 µM (active) and inactive | inactive | –
9 | CCCCN(CC)C(=O)SCCC | inactive | inactive | – | – | inactive | inactive | – | inactive | – | – | –
10 | CCCCN(CCCC)SN(C)C(=O)Oc1cccc2c1OC(C)(C)C2 | inactive | inactive | – | inactive | – | – | – | inactive | – | – | –
11 | CC(C#N)CCC#N (configuration not stated) | inactive | inactive | inactive | inactive | inactive | – | inactive | inactive | inactive | inactive | –
12 | C=CC(N)=O | inactive | inactive | – | inactive | inactive | – | – | inactive | inactive | – | –
13 | O=[N+]([O-])c1ccccc1 | inactive | inactive | – | inactive | inactive | – | inactive | inactive | inactive | inactive | –
14 | CCOP(=S)(OCC)SCCSCC | inactive | inactive | inactive | inactive | inactive | inactive | – | – | – | – | –
15 | Nc1ccc(Br)cc1 | inactive | inactive | – | inactive | inactive | – | – | inactive | – | – | –
16 | CC(NC(C)(C)C)C(=O)c1cccc(Cl)c1 (configuration not stated) | inactive | inactive | – | – | inactive | – | – | – | – | – | –

Row | Compound | Potency [1] | Potency [2] | Potency [3] | outcome [4] | Potency [5] | Potency [6] | Potency [7] | Potency [8] | Potency [9] | outcome [10] | activity change, negative = cytotoxicity [2]
17 | CCOP(OCC)OCC | inactive | inactive | – | – | inactive | inactive | – | – | – | – | –
18 | OCCN(CCO)CCO | inactive | inactive | – | inactive | inactive | – | – | inactive | – | – | –
19 | CC(C)OC(=O)Nc1ccccc1 | inactive | inactive | inactive | inactive | inactive | – | inactive | inactive | inactive | inactive | –
20 | CC(Oc1ccc(Cl)cc1Cl)C(=O)O (configuration not stated) | inactive | inactive | inactive | inactive | inactive | – | – | inactive | – | – | –
21 | CC(C)(C)OOC(=O)c1ccccc1 | inactive | inactive | – | – | inactive | inactive | – | – | – | – | –
22 | Cc1cc(-c2cc(C)c(N)c(C)c2)cc(C)c1N | inactive | inactive | – | inactive | inactive | inactive | – | – | – | – | –
23 | CC(C)OC(=O)Nc1cccc(Cl)c1 | inactive | inactive | inactive | – | – | – | inactive | inactive | inactive | inactive | –
24 | CCCCCOC(=O)c1ccccc1C(=O)OCCCCC | inactive | inactive | inactive | – | inactive | inactive | – | – | – | – | –
25 | C=C(C)CCl | inactive | – | inactive | inactive | inactive | inactive | – | – | – | – | -1.52% [at 6.97 µM] (inactive)
26 | O=S(=O)(c1ccc(Cl)cc1)c1cc(Cl)c(Cl)cc1Cl | inactive | inactive | inactive | inactive | 89.6 µM (active) | 30.6 µM (active) and 27.3 µM (active) | – | – | – | – | –
27 | O=c1ccc(=O)[nH][nH]1 | inactive | inactive | inactive | inactive | inactive | – | inactive | inactive | inactive | inactive | –
28 | CCNc1nc(NC(C)(C)C)nc(SC)n1 | inactive | inactive | inactive | inactive | inactive | – | – | inactive | – | – | –
29 | CCCCCCCCCl | inactive | inactive | inactive | inactive | inactive | – | – | – | – | – | –
30 | CC(C)N1C(=O)c2ccccc2NS1(=O)=O | inactive | inactive | – | inactive | inactive | – | inactive | inactive | inactive | inactive | –
31 | CC1OC(C)OC(C)O1 (configuration not stated) | inactive | inactive | inactive | – | inactive | – | inactive | – | inactive | inactive | –
32 | Nc1ccc(Cc2ccc(N)cc2)cc1 | inactive | inactive | inactive | – | inactive | – | – | inactive | – | – | –
